# Reference: PubChem BioAssay (Tox21)
# Several values for one entry are separate records, joined by “and”; a condition that tells them apart may be missing. Equal entries are not always repeated. More than one record can exist for a structure, and the calls need not agree. Activity calls are given as the source filed them. A call without a number means that no potency is given here. Unless noted, calls follow the shape of the dose curve; as a rule, active = well fitted curve in the direction sought with a large enough effect in the repeat runs; inconclusive = weak or mixed curves; inactive = no such curve, though single readings can be large; an effect the other way counts as inactive or inconclusive.
# Columns and labels:
# [1] = qHTS assay to identify small molecule antagonists of the thyroid receptor (TR) signaling pathway - cell viability counter screen (AID 743064); also: nearly all actives have a fitted effect of over 50% in size; also: potency is read from the fitted curve at half-maximal effect
# Summary of the method: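 Same-well viability check: GH3.TRE-Luc cells stimulated with 1 nM T3 alongside test compound for 23.5 h, followed by CellTiter-Fluor fluorescence.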
# [2] = qHTS assay to identify small molecule antagonists of the thyroid receptor (TR) signaling pathway (AID 743065); also: nearly all actives have a fitted effect of over 55% in size; also: potency is read from the fitted curve at half-maximal effect
# Summary of the method: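 Antagonism measured as loss of luciferase signal in GH3 cells stably carrying a TRE-luciferase reporter, co-treated with compound and T3 (1 nM final) for 23.5 h at 37 C. Viability was read in the same well by CellTiter-Fluor.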
# [3] = test system: thyroid hormone receptor (rat, GH3 cells); experiment: qHTS assay to identify small molecule agonists of the thyroid receptor (TR) signaling pathway (AID 743066; calls by dose curve; also: potency is read from the fitted curve at half-maximal effect)
# [4] = target: Estrogen receptor (Homo sapiens) (UniProt P03372); experiment: qHTS assay to identify small molecule antagonists of the estrogen receptor alpha (ER-alpha) signaling pathway (AID 743069; active = well fitted curve in the direction sought with a large enough effect in the signal ratio in the repeat runs, not every such curve was filed as active; inconclusive = weak or mixed curves, or effect the other way; inactive = no such curve, though single readings can be large or run the other way; the % refers to the signal ratio)
# Summary of the method: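 Fluorescence intensity from a beta-lactamase FRET substrate served as the read-out. Cells: HEK293 with stably integrated ER-alpha-UAS-bla reporter. Agonist 17beta-estradiol was co-added with compounds; incubation 18 hr at 37C, substrate 2 hr at room temperature.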
# [5] = qHTS assay to identify small molecule antagonists of the estrogen receptor alpha (ER-alpha) signaling pathway - cell viability counter screen (AID 743074; calls by dose curve; also: nearly all actives have a fitted effect of over 45% in size; also: potency is read from the fitted curve at half-maximal effect)
# [6] = target: Estrogen receptor (Homo sapiens) (UniProt P03372); experiment: qHTS assay to identify small molecule agonists of the estrogen receptor alpha (ER-alpha) signaling pathway (AID 743075; calls by dose curve; also: potency is read from the fitted curve at half-maximal effect)
# [7] = target: Estrogen receptor (Homo sapiens) (UniProt P03372); experiment: qHTS assay to identify small molecule agonists of the estrogen receptor alpha (ER-alpha) signaling pathway using the BG1 cell line (AID 743079); also: nearly all actives have a fitted effect of over 20% in size; also: potency is read from the fitted curve at half-maximal effect
# [8] = qHTS assay to identify small molecule antagonists of the estrogen receptor alpha (ER-alpha) signaling pathway using the BG1 cell line - cell viability counter screen (AID 743081);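 also: compound given together with 17beta-estradiol as the ER stimulus; series mostly up to about 70 µM; nearly all actives have a fitted effect of over 45% in size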
# Aromatase (Homo sapiens) = Aromatase (Homo sapiens) (UniProt P11511); experiment: qHTS assay to identify aromatase inhibitors (AID 743083); also: nearly all actives have a fitted effect of over 55% in size; also: potency is read from the fitted curve at half-maximal effect
# [9] = qHTS assay to identify aromatase inhibitors - cell viability counter screen (AID 743084);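 also: cells stimulated with testosterone during compound exposure; nearly all actives have a fitted effect of over 55% in size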; also: potency is read from the fitted curve at half-maximal effect
# [10] = target: Aryl hydrocarbon receptor (Homo sapiens) (UniProt P35869); experiment: qHTS assay to identify small molecule that activate the aryl hydrocarbon receptor (AhR) signaling pathway (AID 743085); also: nearly all actives have a fitted effect of over 15% in size; also: potency is read from the fitted curve at half-maximal effect;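 as to activation: HG2L7.5c1 human HepG2 liver cells with stably integrated DRE-driven firefly reporter; series mostly up to about 70 µM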
# Summary of the method: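 Reporter assay in engineered HepG2 line HG2L7.5c1, whose plasmid carries twenty dioxin responsive elements upstream of firefly luciferase. Treatment lasted 24 h at 37C; ONE-Glo luminescence gauged induction.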
# [11] = target: Peroxisome proliferator-activated receptor gamma (Homo sapiens) (UniProt P37231); experiment: qHTS assay to identify small molecule agonists of the peroxisome proliferator-activated receptor gamma (PPARg) signaling pathway (AID 743094; active = well fitted activation curve with a large enough effect in the signal ratio in the repeat runs, not every such curve was filed as active; inconclusive = weak or mixed curves, or effect the other way; inactive = no such curve, though single readings can be large or run the other way; the % refers to the signal ratio; also: potency is read from the fitted curve at half-maximal effect)
# Summary of the method: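 Reporter activation was scored by fluorescence of cleaved LiveBLAzer B/G substrate (1 h, room temperature) in PPARg-bla HEK293H cells previously treated 17 h at 37C with DMSO-dissolved compounds.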
# [12] = target: Peroxisome proliferator-activated receptor gamma (Homo sapiens) (UniProt P37231); experiment: qHTS assay to identify small molecule antagonists of the peroxisome proliferator-activated receptor gamma (PPARg) signaling pathway (AID 743191; calls by dose curve; also: series mostly up to about 63 µM; nearly all actives have a fitted effect of over 30% in size)
# Summary of the method: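 Beta-lactamase reporter under UAS control in HEK293H PPARg-bla cells; compound treatment 17 h at 37C. Read-out: fluorescence intensity after 1 h room-temperature incubation with LiveBLAzer B/G FRET substrate.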
# [13] = qHTS assay for small molecule agonists of the antioxidant response element (ARE) signaling pathway (AID 743202; active = well fitted activation curve with a large enough effect in the signal ratio in the repeat runs, not every such curve was filed as active; inconclusive = weak or mixed curves, or effect the other way; inactive = no such curve, though single readings can be large or run the other way; the % refers to the signal ratio; also: potency is read from the fitted curve at half-maximal effect)
# Summary of the method: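 Beta-lactamase reporter activity, read as fluorescence intensity, reflects ARE/Nrf2 pathway induction in HepG2 cells after 16 h compound exposure at 37 C; substrate loading was 2 h at room temperature.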
# [14] = qHTS assay for small molecule activators of the heat shock response signaling pathway - cell viability counter screen (AID 743209); also: nearly all actives have a fitted effect of over 50% in size; also: potency is read from the fitted curve at half-maximal effect
# Summary of the method: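 Viability of HSE-bla HeLa cells is measured with CellTiter-Glo in the wells already used for the reporter read. Compound exposure lasts 5 h at 37 C, and luminescence is read after 30 min at room temperature.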
# [15] = qHTS assay for small molecule activators of the heat shock response signaling pathway (AID 743210; active = well fitted activation curve with a large enough effect in the signal ratio in the repeat runs, with a control signal flat, not every such curve was filed as active; inconclusive = weak or mixed curves; the % refers to the signal ratio; also: potency is read from the fitted curve at half-maximal effect;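 as to activation: HeLa cells with beta-lactamase reporter driven by heat shock elements; series mostly up to about 63 µM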)
# Summary of the method: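 Fluorescence from a cleaved B/G FRET substrate (2.5 h, room temp) reports HSE-driven beta-lactamase in HeLa cells treated 5 h at 37 C with DMSO-dissolved compounds.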
# [16] = qHTS assay to identify small molecule antagonists of the estrogen receptor alpha (ER-alpha) signaling pathway using the BG1 cell line (AID 743080; calls by dose curve;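 also: BG1 cells stimulated with 17beta-estradiol alongside compound; nearly all actives have a fitted effect of over 25% in size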; also: potency is read from the fitted curve at half-maximal effect)
# Summary of the method: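 BG1-Luc-4E2 cells (endogenous full-length ER-alpha, stable 4×ERE-luciferase) were starved 5 days in phenol-red-free medium with 10% charcoal-stripped FBS, plated 24 h, then given compound plus 17beta-estradiol for 21.5 h at 37 C; ONE-Glo luminescence read after 30 min.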
# [17] = qHTS assay to identify small molecule that activate the aryl hydrocarbon receptor (AhR) signaling pathway - cell viability counter screen (AID 743086);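 also: HepG2 liver cells carrying the AhR DRE luciferase reporter; series mostly up to about 70 µM; nearly all actives have a fitted effect of over 45% in size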
# Summary of the method: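 Cytotoxicity counter screen: CellTiter-Fluor signal (30 min, 37 C) in 4000 HepG2 cells/well carrying the DRE-luciferase reporter, following 24 h compound exposure at 37 C.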
# [18] = qHTS assay for small molecule agonists of the antioxidant response element (ARE) signaling pathway - cell viability counter screen (AID 743203; calls by dose curve; also: nearly all actives have a fitted effect of over 55% in size)
# Summary of the method: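 Viability counter screen: stably transfected ARE-bla HepG2 line, 16 hrs compound exposure at 37C/5% CO2, ATP-based CellTiter-Glo luminescence measured in the reporter wells.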
# [19] = qHTS assay to identify small molecule antagonists of the peroxisome proliferator-activated receptor gamma (PPARg) signaling pathway - cell viability counter screen (AID 743194); also: nearly all actives have a fitted effect of over 55% in size; also: potency is read from the fitted curve at half-maximal effect
# Summary of the method: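 Viability was measured as CellTiter-Glo luminescence in GeneBLAzer PPARg UAS-bla HEK293H cells. These cells had been exposed 17 h at 37 C to compounds together with rosiglitazone at 50 nM final, with the beta-lactamase readout taken in the same wells.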
# Chain of Aromatase (Homo sapiens) (P11511 whole entry, looked up): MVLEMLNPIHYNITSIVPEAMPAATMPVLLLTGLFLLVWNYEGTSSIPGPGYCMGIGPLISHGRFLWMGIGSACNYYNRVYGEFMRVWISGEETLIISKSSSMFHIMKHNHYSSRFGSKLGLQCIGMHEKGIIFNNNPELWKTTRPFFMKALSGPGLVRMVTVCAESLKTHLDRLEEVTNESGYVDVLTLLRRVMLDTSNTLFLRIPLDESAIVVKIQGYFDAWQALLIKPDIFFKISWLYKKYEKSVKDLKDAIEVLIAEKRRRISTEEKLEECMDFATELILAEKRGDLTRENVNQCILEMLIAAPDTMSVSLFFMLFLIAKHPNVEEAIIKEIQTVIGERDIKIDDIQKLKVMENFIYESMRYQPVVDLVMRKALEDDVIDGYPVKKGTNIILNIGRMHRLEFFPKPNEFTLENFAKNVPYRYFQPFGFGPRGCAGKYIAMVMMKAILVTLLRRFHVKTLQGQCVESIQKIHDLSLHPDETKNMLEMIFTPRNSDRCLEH
# Chain of Estrogen receptor (Homo sapiens) (P03372 whole entry, looked up): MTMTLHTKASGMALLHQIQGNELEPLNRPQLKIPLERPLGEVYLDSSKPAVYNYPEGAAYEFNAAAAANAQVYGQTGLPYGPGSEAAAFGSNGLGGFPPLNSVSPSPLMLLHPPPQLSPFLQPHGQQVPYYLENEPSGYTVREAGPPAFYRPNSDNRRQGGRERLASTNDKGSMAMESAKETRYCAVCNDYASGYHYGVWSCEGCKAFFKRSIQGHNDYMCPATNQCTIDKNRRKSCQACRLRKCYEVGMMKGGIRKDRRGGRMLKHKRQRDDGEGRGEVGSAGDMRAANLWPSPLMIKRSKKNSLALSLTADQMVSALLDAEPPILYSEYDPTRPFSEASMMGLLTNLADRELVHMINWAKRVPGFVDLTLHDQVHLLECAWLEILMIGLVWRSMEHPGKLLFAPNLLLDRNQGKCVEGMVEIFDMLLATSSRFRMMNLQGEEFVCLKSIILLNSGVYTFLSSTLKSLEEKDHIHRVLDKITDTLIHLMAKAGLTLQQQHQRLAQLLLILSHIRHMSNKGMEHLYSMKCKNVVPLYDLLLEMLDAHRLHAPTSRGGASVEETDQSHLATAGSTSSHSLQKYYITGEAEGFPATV
# Chain of Peroxisome proliferator-activated receptor gamma (Homo sapiens) (P37231 whole entry, looked up): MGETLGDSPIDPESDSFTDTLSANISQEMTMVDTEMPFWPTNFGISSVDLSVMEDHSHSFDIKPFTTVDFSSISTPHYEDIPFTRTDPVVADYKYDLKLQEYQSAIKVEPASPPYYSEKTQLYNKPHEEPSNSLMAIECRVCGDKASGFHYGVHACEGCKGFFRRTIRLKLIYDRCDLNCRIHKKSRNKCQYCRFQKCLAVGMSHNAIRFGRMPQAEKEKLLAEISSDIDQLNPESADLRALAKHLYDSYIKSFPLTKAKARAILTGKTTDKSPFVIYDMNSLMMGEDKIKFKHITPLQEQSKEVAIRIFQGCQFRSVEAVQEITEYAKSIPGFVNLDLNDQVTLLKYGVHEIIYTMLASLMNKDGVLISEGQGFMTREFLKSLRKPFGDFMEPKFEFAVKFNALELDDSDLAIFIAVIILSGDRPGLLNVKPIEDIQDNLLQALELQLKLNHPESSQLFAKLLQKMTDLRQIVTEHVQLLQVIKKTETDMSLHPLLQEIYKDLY
# Chain of Aryl hydrocarbon receptor (Homo sapiens) (P35869 whole entry, looked up): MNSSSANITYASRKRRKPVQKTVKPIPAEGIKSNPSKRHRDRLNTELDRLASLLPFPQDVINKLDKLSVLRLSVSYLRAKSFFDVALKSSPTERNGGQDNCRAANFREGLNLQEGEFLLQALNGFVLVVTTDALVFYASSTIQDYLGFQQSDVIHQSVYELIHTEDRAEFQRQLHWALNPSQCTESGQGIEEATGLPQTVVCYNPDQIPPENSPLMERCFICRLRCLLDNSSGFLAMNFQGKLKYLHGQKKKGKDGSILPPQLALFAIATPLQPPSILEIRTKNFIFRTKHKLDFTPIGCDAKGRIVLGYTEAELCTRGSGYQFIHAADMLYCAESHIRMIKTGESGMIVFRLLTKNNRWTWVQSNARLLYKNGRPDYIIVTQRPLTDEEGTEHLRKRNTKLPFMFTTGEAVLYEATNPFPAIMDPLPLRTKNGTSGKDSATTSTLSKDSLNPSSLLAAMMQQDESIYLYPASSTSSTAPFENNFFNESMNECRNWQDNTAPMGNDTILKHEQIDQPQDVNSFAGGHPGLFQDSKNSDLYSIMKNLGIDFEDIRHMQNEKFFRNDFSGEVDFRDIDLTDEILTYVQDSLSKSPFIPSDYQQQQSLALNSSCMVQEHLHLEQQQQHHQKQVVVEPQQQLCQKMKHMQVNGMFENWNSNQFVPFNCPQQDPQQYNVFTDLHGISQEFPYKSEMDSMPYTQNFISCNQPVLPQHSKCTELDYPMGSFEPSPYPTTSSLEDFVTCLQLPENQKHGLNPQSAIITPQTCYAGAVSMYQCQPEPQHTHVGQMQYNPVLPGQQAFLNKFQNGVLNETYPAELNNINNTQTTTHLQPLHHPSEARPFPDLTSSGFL
SMILES,Potency [1],Potency [2],Potency [3],Potency [4],Potency [5],Potency [6],Potency [7],Potency [8],Potency (Aromatase (Homo sapiens)),Potency [9],Potency [10],Potency [11],Potency [12],Potency [13],Potency [14],Potency [15],Potency [16],Potency [17],Potency [18],Potency [19]
CCC(C)OC(=O)c1ccc(O)cc1 (stereo not given),inactive,inactive,inactive,inactive,inactive,24.7 µM [inconclusive] (active) and 38.9 µM [inconclusive] (active),6.9 µM (active) and 6.11 µM (active),inactive,inactive,inactive,inactive,inactive,inactive,inactive,inactive,inactive,,,,
CC(CCC(=O)O)(c1ccc(O)cc1)c1ccc(O)cc1,inactive,inactive,inactive,inactive,inactive,inactive,61.1 µM (active),inactive,inactive,inactive,inactive,inactive,inactive,inactive,inactive,inactive,inactive,inactive,inactive,
O=C(/C=C/c1ccccc1)OCc1ccccc1,inactive,inactive,inactive,inactive,inactive,inactive,29.8 µM (active),inactive,inactive,inactive,inactive,inactive,,,inactive,inactive,inactive,inactive,inactive,
C=C(C)C(=O)OCCOC(=O)C(=C)C,inactive,inactive,inactive,inactive,inactive,inactive,inactive,inactive,inactive,inactive,inactive,inactive,inactive,inactive,inactive,inactive,inactive,inactive,inactive,
CCCCOCCOCCOCCO,inactive,inactive,inactive,inactive,inactive,inactive,inactive,inactive,inactive,inactive,inactive,inactive,inactive,inactive,inactive,inactive,inactive,,inactive,inactive
CCCCOCCOCCO,inactive,inactive,inactive,inactive,inactive,inactive,inactive,inactive,inactive and 61.1 µM (active),inactive,inactive,inactive,inactive,inactive,inactive,inactive,inactive,,,inactive
O=CCCCC=O,inactive,inactive,inactive,inactive,inactive,inactive,inactive,inactive,inactive,inactive,,inactive and 53 µM (active),,52.5 µM (active) and inactive,47.2 µM (active) and inactive,inactive,,inactive,inactive,
OCCO,inactive,inactive,inactive,inactive,inactive,inactive,inactive,inactive,inactive,inactive,inactive,inactive,inactive,inactive,inactive,inactive,inactive,,,inactive
Cc1cccc([N+](=O)[O-])c1C,inactive,inactive,inactive,inactive,inactive,inactive,inactive,inactive,inactive,inactive,inactive,inactive,inactive,inactive,inactive,inactive,inactive,inactive,inactive,inactive
COc1ccccc1/C=C/C=O,55.9 µM (active),62.8 µM (active),inactive,inactive,inactive,inactive,inactive,inactive,inactive,inactive,,inactive,inactive,inactive,inactive,,inactive,inactive,inactive,inactive
Cc1[nH]c(=O)c(C#N)cc1-c1ccncc1,inactive,inactive,inactive,inactive,inactive,inactive,inactive,inactive,inactive,inactive,inactive,inactive,inactive,inactive,inactive,inactive,inactive,inactive,,inactive
CC(=O)O[C@]1(C(C)=O)CC[C@H]2[C@@H]3C=C(Cl)C4=CC(=O)[C@@H]5C[C@@H]5[C@]4(C)[C@H]3CC[C@@]21C,inactive and 54.4 µM (active),24.3 µM (active) and 54.5 µM (active),inactive,,inactive,,,inactive,inactive and 54.4 µM (active),inactive,inactive,inactive,,30.6 µM (active),inactive,inactive,,inactive,inactive,
CC(=O)C1(C)CC2=C(CCCC2(C)C)CC1C (stereo not given),inactive,inactive,inactive,,inactive,,,inactive,inactive,inactive,inactive,inactive,inactive,inactive,inactive,inactive,,,,
Cc1cccc(N(C)C(=S)Oc2ccc3ccccc3c2)c1,inactive,inactive,inactive,inactive,inactive,inactive,,inactive,inactive,inactive,,inactive,,,inactive,inactive,,inactive,inactive,inactive
O=C(COc1ccc(Cl)cc1)N1CCN(Cc2ccc3c(c2)OCO3)CC1,inactive,inactive,inactive,inactive,inactive and 30.9 µM (active),inactive,,inactive,inactive,inactive,inactive,,,15.4 µM (active) and 29.8 µM (active),inactive,inactive,61.1 µM (active),inactive,,
CCOCCOCCO,inactive,inactive,inactive,,inactive,,,inactive,inactive,inactive,inactive,inactive,inactive,inactive,inactive,inactive,,,inactive,inactive
CCCCC(CC)COP(=O)(OCC(CC)CCCC)OCC(CC)CCCC (stereo not given),inactive,inactive,inactive,,inactive,,,inactive,inactive,inactive,inactive,inactive,inactive,inactive,inactive,inactive,,inactive,inactive,inactive
Oc1ccc(O)cc1,26.6 µM (active) and 17.1 µM (active) and 34.4 µM (active),21.1 µM (active) and 30.5 µM (active) and 30.6 µM (active),inactive,,inactive,inactive,inactive,inactive,inactive and 60.8 µM (active),inactive and 54.2 µM (active),,,,,inactive,inactive,inactive,inactive,inactive,
O=CCc1ccccc1,inactive,inactive,inactive,,inactive,,,inactive,inactive,inactive,inactive,inactive,,,inactive,inactive,,inactive,inactive,inactive
S=C(NC1CCCCC1)NC1CCCCC1,inactive,inactive,inactive,inactive,48.1 µM (active),inactive,,inactive,,inactive,inactive,inactive,inactive,34.4 µM (active),,9.23 µM (active) and 13.8 µM (active),75.5 µM (active) and 54.5 µM (active),,,
CC(=O)Oc1ccccc1C(=O)Nc1ncc([N+](=O)[O-])s1,29.8 µM (active) and 19.7 µM (active),11.9 µM (active) and 7.85 µM (active),inactive,inactive,7.56 µM (active),inactive,0.668 µM (active),,inactive and 19.7 µM (active),22.1 µM (active),10.6 µM (active) and inactive,inactive,,inactive,1.19 µM (active),inactive,,,,1.58 µM (active) and 5.31 µM (active)
CC(C)=CCC/C(C)=C\CO,inactive,inactive,24.5 µM (active) and inactive,,inactive,,,inactive,,inactive,inactive,inactive,,inactive,inactive,,,inactive,inactive,inactive
O=C(c1ccccc1)c1ccc(O)cc1O,inactive,inactive,inactive and 30.6 µM (active),inactive,,19.9 µM [inconclusive] (active) and 38.9 µM [inconclusive] (active),9.88 µM (active) and 9.69 µM (active),inactive,inactive,inactive,inactive,inactive,inactive,30.6 µM (active),inactive,inactive,,,inactive,inactive
c1cc(N(CC2CO2)CC2CO2)ccc1OCC1CO1 (stereo not given),19.4 µM (active) and 27.3 µM (active),4.86 µM (active) and 3.86 µM (active),inactive,,inactive,inactive,inactive,inactive,24.4 µM (active) and 54.5 µM (active),27.3 µM (active),inactive,,,27.3 µM (active) and 19.3 µM (active),,,,,,
O=c1oc(=O)c2cc3c(=O)oc(=O)c3cc12,inactive,inactive,inactive,,inactive,,,inactive,inactive,inactive,inactive,inactive,inactive,2.73 µM (active),inactive,inactive,,,inactive,
O=C(O)c1ccccc1Nc1cccc(C(F)(F)F)c1,inactive,23.7 µM (active) and 27.3 µM (active),inactive,,inactive,inactive,inactive,inactive,inactive,inactive,inactive,inactive,,54.5 µM (active),inactive,inactive,inactive,,inactive,
